± gives the standard deviation.
Test system: MILI (PIWIL2) piRISC loaded with piRNA #1 (26 nt)
Assay: pre-steady-state target cleavage rate (min^-1); guide: piRNA #1 5'p-UGAGGUAGUAGGUUGUAUAGUAUCCA; MIWI and MILI are mouse PIWI proteins and EfPiwi is from a freshwater sponge; tags in brackets are library labels; higher = faster piRNA-guided slicing of the target
Conditions: auxiliary factor: 500 nM mouse GTSF1
In short: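 The method was Cleave-'n-Seq, in which uncleaved targets from a transcribed, DNA-blocked target RNA library were sequenced after exposure to active affinity-purified piRISC carrying one synthetic guide, with or without GTSF1 partner protein. Reactions contained 0.1 nM library, 1 nM piRISC and, where present, 500 nM GTSF1 in HEPES–potassium acetate buffer at 33 °C for 0–8 or 0–960 min. Reads were normalised to depth and to weakly complementary targets, three trials were pooled, and k3 was capped at 0.0001 min^-1. The pre-steady-state cleavage rate came from a burst-and-steady-state fit.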

Row | Sequence | pre-steady-state target cleavage rate
1 | GGAGACCUAUGUAUACAACCUACUACUCA | 0.063 ± 0.013
2 | GGAGACGAAACUAAACAACCUACUACCUCA | 0.145 ± 0.022
3 | GGAGACCUAUCUAUACUACCUUCUACCUCA | 0.00727 ± 0.003
4 | GGAGACCUAUGAUUACAUCCUACUACCACA | 0.0105 ± 0.0035
5 | GGAGACCUAUGUUUACAACCUACUACCUCA | 0.0117 ± 0.0031
6 | GGAGACCAUACUAUACAACCUACAUGCUCA | 0.134 ± 0.028
7 | GGAGACCUAUGUAUACAACCUACUACCGUCA | 0.0528 ± 0.0094
8 | GGAGACCUAUGUAUACCAACCUACUACCUCA | 0.00297 ± 0.003
9 | GGAGACCUAUGUAUACUACCUACUACCACA | 0.0548 ± 0.008
10 | GGAGACCUAACUAAACAACCUACUUCCUCA | 0.0346 ± 0.013
11 | GGAGACCUUACUAUACAACCUACCACCUCA | 0.118 ± 0.015
12 | GGAGACCUAUGUAUACUAGCUACUACCUCA | 0.0336 ± 0.0059
13 | GGAGACCUAUCUAUACAACGUACUACGUCA | 0.00657 ± 0.0026
14 | GGAGACGAUACAAUACAAGCUACUACCUCA | 0.236 ± 0.017
15 | GGAGAGGAUUCUAUACUACCUACUACCUCA | 0.161 ± 0.0097
16 | GGAGACCUUACUUUUCAACCUACUACCUCA | 0.0874 ± 0.01
17 | GGAGACCUAUGAUAUGUUCCUACUACCAGA | < 0.0001
18 | GGAGAGGAUUCUAUACAACCUACUACCUGA | 0.0768 ± 0.011
19 | GGAGACCUAACUAAACAACCUACUACCACA | 0.139 ± 0.027
20 | GGAGACCUAUCUAAACAACCUUCUACCUCA | 0.00634 ± 0.0024

Row | Sequence | pre-steady-state target cleavage rate
21 | GGAGACCUAUCAAUACAUCCUACUACCUCA | 0.109 ± 0.02
22 | GGAGACCUAUGUAUACAACCUACGUACCUCA | 0.0295 ± 0.0083
23 | GGAGACCAUACUAAACAAGCUACUACCUCA | 0.236 ± 0.018
24 | GGAGACGAUACUAUAGAACCUACAACCUCA | 0.0115 ± 0.0039
25 | GGAGACCUAUGAUAACAACCUACCACCUCA | 0.00342 ± 0.0032
26 | GGAGACCAUACAAUAGAACCUACUACCUCA | 0.179 ± 0.02
27 | GGAGACCUUACUAUACAACCUACGUACCUCA | 0.0918 ± 0.0092
28 | GGAGACCUAUGAUAACAACCUACGACCUCA | 0.0039 ± 0.0025
29 | GGAGACGAUACUUUACAACCUACUAGCUCA | 0.0695 ± 0.013
30 | GGAGACCUAUGAUAUGAACGCUACUACCUCA | < 0.0001
31 | GGAGACCUAACUAUUGAACCUACUACCUCA | 0.0878 ± 0.011
32 | GGAGACCUUACUAUUCAACCUACUAGCUCA | 0.0771 ± 0.014
33 | GGAGUGGACUACUAUACAACCUACUACCUCA | 0.156 ± 0.01
34 | GGAGACCAUACUAUACAAGCUUCUACCUCA | 0.036 ± 0.007
35 | GGAGACCUAUGAUAUGUACUCUACUACCUCA | < 0.0001
36 | GGAGACCUAUCUAUACAACCGACUACCUCA | 0.0049 ± 0.003
37 | GGAGACCUAUCUAUACUACCUACAACCUCA | 0.0808 ± 0.009
38 | GGAGACCUAUCUAUACAUCCUACUACCACA | 0.209 ± 0.025
39 | GGAGACCAUACUAUACAACCUACAACCACA | 0.0647 ± 0.017
40 | GGAGACCUAACUAUACAACCUACUACGCUCA | 0.212 ± 0.042

Source: the supplement of paper PMC10338343
